Measured values: PubChem BioAssay (Tox21)
Values joined by “and” are separate entries in the source; they are usually repeats but may differ in a detail not shown here. Identical values can stand only once. Inconclusive results are not listed. Where a call stands in place of a potency, no number is given. The source holds several records for some structures; these can differ, active in one and inactive in another. Active and inactive are the calls of the source. Unless noted, calls follow the shape of the dose curve; as a rule, active = well fitted curve in the direction sought with a large enough effect in the repeat runs; inconclusive = weak or mixed curves; inactive = no such curve, though single readings can be large; an effect the other way counts as inactive or inconclusive.

Legend:
[1] = qHTS assay to identify small molecule antagonists of the glucocorticoid receptor (GR) signaling pathway - cell viability counter screen (AID 720693); also: nearly all actives have a fitted effect of over 55% in size; also: potency is read from the fitted curve at half-maximal effect
[2] = qHTS assay for identifying genotoxic compounds that show differential cytotoxicity against isogenic chicken DT40 cell lines with known DNA damage response pathways - wild type cell line (AID 743012); also: nearly all actives have a fitted effect of over 60% in size; also: potency is read from the fitted curve at half-maximal effect
How it was run: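 Using parental DT40 (300 cells/well), compounds delivered in DMSO incubate 40 h at 37 C/5% CO2. CellTiter-Glo reagent then stands 30 min at room temperature, and luminescence gives cell viability.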

[3] = qHTS assay for identifying genotoxic compounds that show differential cytotoxicity against isogenic chicken DT40 cell lines with known DNA damage response pathways - Rev3 mutant cell line (AID 743014); also: nearly all actives have a fitted effect of over 55% in size; also: potency is read from the fitted curve at half-maximal effect
[4] = qHTS assay for identifying genotoxic compounds that show differential cytotoxicity against isogenic chicken DT40 cell lines with known DNA damage response pathways - Rad54/Ku70 mutant cell line (AID 743015); also: nearly all actives have a fitted effect of over 60% in size; also: potency is read from the fitted curve at half-maximal effect
[5] = qHTS assay to identify small molecule antagonists of the androgen receptor (AR) signaling pathway - cell viability counter screen (AID 743033; also: nearly all actives have a fitted effect of over 45% in size; also: potency is read from the fitted curve at half-maximal effect)
[6] = qHTS assay to identify small molecule antagonists of the androgen receptor (AR) signaling pathway using the MDA cell line - cell viability counter screen (AID 743041; also: nearly all actives have a fitted effect of over 45% in size; also: potency is read from the fitted curve at half-maximal effect)
How it was run: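 MDA-kb2 AR-luc human breast carcinoma cells (MMTV-luciferase, AR/GR responsive) were treated with compounds plus R1881 agonist for 16 h at 37 °C. Viability was read as CellTiter-Fluor fluorescence in the same wells as the reporter assay.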

[7] = target: Androgen receptor (Homo sapiens) (UniProt P10275); test: qHTS assay to identify small molecule antagonists of the androgen receptor (AR) signaling pathway (AID 743035; active = well fitted inhibition curve with a large enough effect in the signal ratio in the repeat runs, not every such curve was filed as active; the % refers to the signal ratio)
Androgen receptor (Homo sapiens), sequence (P10275 whole entry, looked up): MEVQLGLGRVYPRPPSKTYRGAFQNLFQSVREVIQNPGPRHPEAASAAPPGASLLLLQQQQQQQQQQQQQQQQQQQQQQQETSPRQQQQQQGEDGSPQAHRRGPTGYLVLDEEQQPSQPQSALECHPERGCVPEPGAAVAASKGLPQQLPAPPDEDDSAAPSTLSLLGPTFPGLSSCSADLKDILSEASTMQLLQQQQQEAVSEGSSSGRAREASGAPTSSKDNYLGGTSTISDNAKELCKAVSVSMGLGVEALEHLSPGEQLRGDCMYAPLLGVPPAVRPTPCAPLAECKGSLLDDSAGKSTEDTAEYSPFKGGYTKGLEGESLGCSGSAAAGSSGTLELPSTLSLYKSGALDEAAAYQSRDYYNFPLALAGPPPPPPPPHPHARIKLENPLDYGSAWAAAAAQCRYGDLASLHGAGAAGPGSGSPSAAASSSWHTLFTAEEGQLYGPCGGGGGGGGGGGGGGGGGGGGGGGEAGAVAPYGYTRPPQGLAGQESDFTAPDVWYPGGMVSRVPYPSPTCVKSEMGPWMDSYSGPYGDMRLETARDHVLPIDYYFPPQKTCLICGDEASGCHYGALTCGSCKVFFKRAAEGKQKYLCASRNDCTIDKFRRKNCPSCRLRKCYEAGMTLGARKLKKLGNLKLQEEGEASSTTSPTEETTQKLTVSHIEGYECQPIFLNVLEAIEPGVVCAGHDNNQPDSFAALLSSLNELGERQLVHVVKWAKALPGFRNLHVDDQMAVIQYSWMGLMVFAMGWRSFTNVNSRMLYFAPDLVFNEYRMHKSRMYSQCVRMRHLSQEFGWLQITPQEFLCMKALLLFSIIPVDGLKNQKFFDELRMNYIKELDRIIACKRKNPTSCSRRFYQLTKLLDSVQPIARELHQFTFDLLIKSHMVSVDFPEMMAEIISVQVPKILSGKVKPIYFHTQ
How it was run: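 Using qHTS, AR-UAS-bla GripTite HEK293 cells received compound, then R1881, and were cultured 16 h at 37C/5% CO2 before a 2 h room-temperature LiveBLAzer B/G FRET substrate step and fluorescence measurement.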

[8] = target: Androgen receptor (Homo sapiens) (UniProt P10275); test: qHTS assay to identify small molecule agonists of the androgen receptor (AR) signaling pathway (AID 743036; active = well fitted activation curve with a large enough effect in the signal ratio in the repeat runs, with a control signal flat, not every such curve was filed as active; the % refers to the signal ratio)
How it was run: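 Activation was read as beta-lactamase FRET signal from LiveBLAzer B/G substrate, added for 2 h at room temperature. Before that, GeneBLAzer AR-UAS-bla GripTite (HEK293) cells had 16 h compound exposure at 37C.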

[9] = target: Androgen receptor (Homo sapiens) (UniProt P10275); test: qHTS assay to identify small molecule agonists of the androgen receptor (AR) signaling pathway using the MDA cell line (AID 743040; also: nearly all actives have a fitted effect of over 20% in size)
How it was run: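 MDA-kb2 breast carcinoma cells stably carrying an MMTV-driven luciferase reporter (AR- and GR-responsive) were seeded and held 5 h at 37C, 0% CO2, then exposed to compounds in DMSO for 16 h. Luminescence was read 30 min after ONE-Glo addition.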

[10] = target: Androgen receptor (Homo sapiens) (UniProt P10275); test: qHTS assay to identify small molecule antagonists of the androgen receptor (AR) signaling pathway using the MDA cell line (AID 743042; also: nearly all actives have a fitted effect of over 55% in size)
How it was run: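 MDA-kb2 cells (human breast carcinoma, stably carrying an MMTV-luciferase reporter responsive to AR and GR) were plated at 3,000 cells/well and preincubated 5 hr at 37C, then given compound plus R1881 agonist for 16 h. ONE-Glo luminescence was read.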

Row | SMILES | Potency [1] | Potency [2] | Potency [3] | Potency [4] | Potency [5] | Potency [6] | Potency [7] | outcome [8] | outcome [9] | Potency [10]
1 | O=C(O)c1ccccc1 | inactive | inactive | inactive | inactive | inactive | inactive |  |  |  | 
2 | CCCc1cc(=O)[nH]c(=S)[nH]1 | inactive | inactive | inactive and 61.1 µM (active) | inactive and 54.5 µM (active) | inactive | inactive |  |  |  | 
3 | CC1(C)S[C@@H]2[C@H](NC(=O)[C@H](N)c3ccccc3)C(=O)N2[C@H]1C(=O)O | inactive | inactive | inactive | inactive | inactive | inactive |  |  |  | 
4 | OC[C@H]1O[C@H](O[C@]2(CCl)O[C@H](CCl)[C@@H](O)[C@@H]2O)[C@H](O)[C@@H](O)[C@H]1Cl | inactive | inactive | inactive | inactive | inactive | inactive |  |  |  | 
5 | O=C1c2c(O)cccc2Cc2cccc(O)c21 | inactive | inactive | inactive | inactive | inactive | inactive |  |  |  | 
6 | NC1CCCCC1 | inactive | inactive | 54.8 µM (active) and inactive | 61.5 µM (active) and inactive | inactive | inactive |  |  |  | 
7 | NC(CO)(CO)CO | inactive | inactive | inactive | inactive | inactive | inactive |  |  |  | 
8 | Cc1ccc(S(=O)(=O)O)cc1 | inactive | inactive | inactive | inactive | inactive | inactive |  |  |  | 
9 | CC1(C)O[C@@H]2C[C@H]3[C@@H]4CCC5=CC(=O)C=C[C@]5(C)[C@@]4(F)[C@@H](O)C[C@]3(C)[C@]2(C(=O)CO)O1 | inactive | inactive | inactive | inactive | inactive | inactive |  |  |  | 
10 | Cc1cn([C@H]2C=C[C@@H](CO)O2)c(=O)[nH]c1=O | inactive | inactive | inactive | inactive | inactive | inactive |  |  |  | 
11 | COc1ccc(C(Cl)=C(c2ccc(OC)cc2)c2ccc(OC)cc2)cc1 | inactive | 23.7 µM (active) and 24.3 µM (active) | 29.8 µM (active) and 48.3 µM (active) and 27.3 µM (active) | 26.6 µM (active) and 60.8 µM (active) and 24.3 µM (active) | inactive | inactive |  |  |  | 
12 | CCOC(N)=O | inactive | inactive | inactive | inactive | inactive | inactive |  |  |  | 
13 | CN(C)CCOC(C)(c1ccccc1)c1ccccn1 (stereo not drawn) | inactive | inactive | inactive | inactive | inactive | inactive |  |  |  | 
14 | O=C1O[C@H]([C@@H](O)CO)C(O)=C1O | inactive | inactive and 54.5 µM (active) | inactive and 21.7 µM (active) | inactive and 48.6 µM (active) | inactive | inactive |  |  |  | 
15 | CCCCCCCC(=O)OCC(COC(=O)CCCCCCC)OC(=O)CCCCCCC | inactive | inactive | inactive | inactive | inactive | inactive |  |  |  | 
16 | Cc1cccc(C)c1 | inactive | inactive | inactive | inactive | inactive | inactive |  |  |  | 
17 | O=C1NC(=O)C(c2ccccc2)(c2ccccc2)N1 | inactive | inactive | inactive | inactive | inactive | inactive |  |  |  | 
18 | C=C(C)C(=O)OCC(C)O (stereo not drawn) | inactive | inactive | inactive | inactive | inactive | inactive |  |  |  | 
19 | Nc1c(N=Nc2ccc(-c3ccc(N=Nc4cc(S(=O)(=O)O)c5ccccc5c4N)cc3)cc2)cc(S(=O)(=O)O)c2ccccc12 | inactive | inactive and 6.85 µM (active) | inactive and 34.3 µM (active) | 54.4 µM (active) | inactive | 26.6 µM (active) and 30.6 µM (active) |  |  |  | 
20 | COc1ccc2cc(S(=O)(=O)N[C@H](CC(=O)N[C@H](Cc3ccc(CN4[C@H](C)CCC[C@@H]4C)cc3)C(=O)N(C)C(C)C)c3ccc4c(c3)OCO4)ccc2c1 |  | 7.28 µM (active) | 9.17 µM (active) | 5.16 µM (active) | 20.7 µM (active) |  |  |  |  | 
21 | CN(C)CCOC(c1ccccc1)c1ccccc1 | inactive |  |  |  | inactive | inactive | inactive | inactive | inactive | 
22 | CN1[C@@H]2CC(OC(=O)[C@H](CO)c3ccccc3)C[C@H]1[C@@H]1O[C@@H]12 (stereo partly drawn) | inactive |  |  |  | inactive | inactive |  |  |  | 
23 | CCN(CC)C(=O)c1cccc(C)c1 | inactive | inactive | inactive | inactive | inactive | inactive |  |  |  | 
24 | O=C(O)CC(O)C(=O)O (stereo not drawn) | inactive | inactive | inactive | inactive | inactive | inactive |  |  |  | 

Row | SMILES | Potency [1] | Potency [2] | Potency [3] | Potency [4] | Potency [5] | Potency [6] | Potency [7] | outcome [8] | outcome [9] | Potency [10]
25 | O=c1[nH]cnc2c1ncn2[C@H]1CC[C@@H](CO)O1 | inactive | inactive |  | inactive and 61.1 µM (active) | inactive | inactive |  |  |  | 
26 | C=CCc1ccc(O)c(OC)c1 | inactive | inactive | inactive | inactive | inactive | inactive |  |  |  | 
27 | Oc1ccccc1 | inactive | inactive | inactive | inactive | inactive | inactive |  |  |  | 
28 | CC/C(=C(\c1ccccc1)c1ccc(OCCN(C)C)cc1)c1ccccc1 |  |  |  |  | 13.9 µM (active) and 15.5 µM (active) and 11.1 µM (active) |  |  |  |  | 
29 | NC(=O)n1c(O)c(C(=O)c2cccs2)c2cc(Cl)ccc21 | inactive |  |  |  | inactive | inactive |  |  |  | 
30 | O=C(Nc1ncc([N+](=O)[O-])s1)c1cccs1 | 9.52 µM (active) | 23.7 µM (active) | 29.8 µM (active) | 26.6 µM (active) |  |  |  |  | inactive | inactive
31 | O=C1OC2(c3ccccc31)c1cc(Br)c(O)c(Br)c1Oc1c2cc(Br)c(O)c1Br | inactive | inactive |  | inactive | inactive | 11.9 µM (active) and 7.81 µM (active) and 17.7 µM (active) |  |  |  | 
32 | CCCCC(CC)C(=O)O (stereo not drawn) | inactive |  |  |  | inactive | inactive |  |  |  | 
33 | CC(C)NCC(O)c1ccc(O)c(O)c1 (stereo not drawn) | inactive | inactive and 61.1 µM (active) | 61.1 µM (active) |  | inactive | inactive |  |  |  | 
34 | O=c1[nH]cc(F)c(=O)[nH]1 | inactive | 21.1 µM (active) and 27.9 µM (active) | 50.4 µM (active) and 27.9 µM (active) | 21.1 µM (active) and 40 µM (active) and 17.6 µM (active) | inactive | inactive |  |  |  | 
35 | CC(C)c1c(C(=O)Nc2ccccc2)c(-c2ccccc2)c(-c2ccc(F)cc2)n1CC[C@@H](O)C[C@@H](O)CC(=O)O | inactive |  |  |  | inactive | inactive |  |  |  | 
36 | C1=CC2C3C=CC(C3)C2C1 (stereo not drawn) | inactive |  | 47.7 µM (active) |  | inactive | inactive |  |  |  | 
37 | COc1cccc(O)c1O | inactive |  | 25.3 µM (active) |  |  | inactive |  |  | inactive | 
38 | Nc1c2c(nc3ccccc13)CCCC2 | inactive | inactive and 27.3 µM (active) | inactive and 27.3 µM (active) | inactive and 19.3 µM (active) | inactive | inactive |  |  |  | 
39 | CCCCCCCCCCCCCCCC[N+](C)(C)Cc1ccccc1 | 21.3 µM (active) and 22.6 µM (active) and 35.3 µM (active) | 596 nM (active) and 794 nM (active) and 350 nM (active) | 750 nM (active) and 631 nM (active) and 783 nM (active) | 668 nM (active) and 891 nM (active) and 1.39 µM (active) | 16.9 µM (active) and 17.9 µM (active) and 17.7 µM (active) | 35.5 µM (active) and 27.8 µM (active) |  |  |  | 
40 | O=CC(=O)c1ccccc1 | inactive | inactive |  | inactive | inactive | inactive |  |  |  | 
41 | CCN(Cc1c(F)cccc1Cl)c1c([N+](=O)[O-])cc(C(F)(F)F)cc1[N+](=O)[O-] |  | 30.6 µM (active) | 27.3 µM (active) | 24.3 µM (active) |  | inactive |  |  |  | 
42 | Nc1ccc(O)c([N+](=O)[O-])c1 |  |  |  | 65.6 µM (active) | inactive |  |  |  |  | 
43 | CCc1nc(N)nc(N)c1-c1ccc(Cl)cc1 | inactive | 596 nM (active) and 139 nM (active) and 273 nM (active) | 668 nM (active) and 196 nM (active) and 109 nM (active) | 1.5 µM (active) and 392 nM (active) and 217 nM (active) |  | inactive |  |  |  | 
44 | F[B-](F)(F)F | inactive | inactive | inactive | inactive | inactive | inactive |  |  |  | 
45 | Nc1ccc([N+](=O)[O-])cc1O | inactive |  | 47.2 µM (active) | 55.5 µM (active) | inactive | 54.5 µM (active) |  |  |  | 
46 | CN(N=O)C(=O)N[C@@H]1[C@@H](O)[C@H](O)[C@@H](CO)O[C@@H]1O | inactive | inactive | inactive | inactive | inactive | inactive |  |  |  | 
47 | CC12CCC(CC1)C(C)(C)O2 | inactive | inactive | inactive | inactive | inactive | inactive |  |  |  | 
48 | Cc1cc(C)nc(NS(=O)(=O)c2ccc(N)cc2)n1 | inactive | inactive | inactive | inactive | inactive | inactive |  |  |  | 
